# HCMV inh: qHTS Assay for inhibitors of the human cytomegalovirus (HCMV) | HFF cells, HCMV-luciferase reporter, 72 h; active compounds read low | activity change, negative = inhibition, % at 57.5 µM | 4.5% of 410,000 active | AID 1259415, 2018; in the data active means activity change below about -60%; inconclusive means no clear call, values can overlap the other calls; inactive means above about -39%
#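 Inhibition of viral replication was scored as loss of reporter luminescence in HFFs infected with HCMV-luciferase (MOI 1 PFU/cell) for 72 h; compounds tested at 2 doses, normalized to buffer and Salinomycin controls.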
# RE007 growth inh: qHTS Assay for Inhibitors of the HIV-1 protein Vpr | S. pombe RE007 Vpr strain, BacTiter-Glo ATP luminescence, 24 h | Potency, µM (series often up to 92.2 µM), for the others: top-dose activity change, negative = less growth, usual class: inhibitors | 0.21% of 360,000 active | AID 651644, 2012; active means well fitted falling curve with a large enough effect; inconclusive means small, poorly fitted or top-dose-only effect; inactive means no such curve, though single readings can be large or run the other way; further: potency means the concentration at half of the fitted maximal effect; nearly all actives have a fitted effect of over 50% in size
#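 Fission yeast strain RE007, carrying one chromosomally integrated HIV-1 vpr copy, was seeded at OD 0.01 in PMG+AL medium with 23 nL pinned compound. After 24 h at 30 °C and 99% humidity, viability was read by BacTiter-Glo luminescence.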
# Giardia FBPA inh-1: qHTS Assay for Inhibitors of Fructose-1,6-bisphosphate Aldolase from Giardia Lamblia | 0.71% of 290,000 active | purified Giardia FBPA | A8B2U2 | Potency, µM (doses to about 59.6 µM), without a hit: top-dose activity, negative = inhibition, most hits filed as inhibitors; further: potency means the concentration at half of the fitted maximal effect; nearly all actives have a fitted effect of over 55% in size
# Target sequence (A8B2U2 whole entry, looked up): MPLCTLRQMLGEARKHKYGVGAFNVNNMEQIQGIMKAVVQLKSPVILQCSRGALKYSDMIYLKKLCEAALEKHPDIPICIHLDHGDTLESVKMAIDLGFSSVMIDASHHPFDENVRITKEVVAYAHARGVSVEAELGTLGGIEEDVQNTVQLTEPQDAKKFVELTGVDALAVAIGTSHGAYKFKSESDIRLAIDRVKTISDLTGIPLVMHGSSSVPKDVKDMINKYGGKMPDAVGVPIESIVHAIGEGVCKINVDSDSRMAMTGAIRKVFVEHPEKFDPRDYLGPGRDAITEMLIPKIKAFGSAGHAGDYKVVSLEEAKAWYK
#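 40 nM FBPA preincubated 10 min at RT with compound (up to 57.5 uM final), then substrate plus GAPDH/TPI/NAD/arsenate coupling and diaphorase/resazurin added. Fluorescence read after 20 min at RT, 525/598 nm.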
# Sm TGR inh: qHTS Assay for the Inhibitors of Schistosoma Mansoni Peroxiredoxins; purified TGR, DTNB reduction, TNB absorbance 405 nm; Potency, µM (doses to about 114 µM), inactives show at the top dose activity change, negative = inhibition, actives largely listed as inhibitors; 3% of 360,000 active; AID 485364, 2010; further: potency means the concentration at half of the fitted maximal effect; nearly all actives have a fitted effect of over 60% in size
#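 Kinetic colorimetric format: TGR-catalysed, NADPH-driven DTNB reduction monitored via TNB absorbance. Enzyme dispensed at 20 nM; compound exposure 15 min at room temperature before reaction start.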
# FMDV inh: High Throughput Screening for Foot and Mouth Disease Virus Antivirals; Potency, µM (series often up to 57.9 µM), for inactives: top-dose activity change, negative = inhibition, most hits filed as inhibitors; 1.2% of 410,000 active; FMDV antiviral cell-based qHTS; calls by dose curve; tested in HEK293T cells; further: read-out not given here; potency means the concentration at half of the fitted maximal effect; nearly all actives have a fitted effect of over 45% in size
# TbPYK inhibitor: qHTS of Trypanosoma Brucei Inhibitors; pyruvate kinase (Trypanosoma brucei), Q57TT1; Potency, µM (doses to about 76.8 µM), for the others: at the top dose activity, negative = inhibition, actives largely listed as inhibitors; TbPYK enzyme, Kinase-Glo Plus ATP luminescence, 45 min; 0.12% of 410,000 active; further: potency means the concentration at half of the fitted maximal effect; nearly all actives have a fitted effect of over 50% in size
#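 ADP (130 uM final) triggers the TbPYK reaction after compound addition; incubation is 45 min at room temperature. Kinase-Glo Plus is then added and luminescence imaged. Normalized data are fitted to concentration-effect curves.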
# Giardia growth: qHTS Assay for Inhibitors of Fructose-1,6-bisphosphate Aldolase from Giardia Lamblia: Giardia lamblia growth inhibition | 5% of 1,500 active | Potency, µM (highest dose often 57.5 µM), without a hit: at the highest dose activity change, negative = inhibition, usual class: inhibitors | shares compounds with Giardia FBPA inh-1 | Giardia lamblia trophozoite growth inhibition;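 further: potency means the concentration at half of the fitted maximal effect; trophozoites exposed to compound for 48 h at 37 °C; nearly all actives have a fitted effect of over 70% in size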
# Mammalian tox: qHTS Assay for Inhibitors of Fructose-1,6-bisphosphate Aldolase from Giardia Lamblia: Mammalian cellular toxicity; AID 2786, 2010; 4% of 1,500 active; Potency, µM (doses to about 57.5 µM), without a hit: at the top dose viability change, negative = toxicity, most hits filed as inhibitors; mammalian cell viability counter-screen, qHTS; shares compounds with Giardia FBPA inh-1;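 further: Chinese hamster ovary cells used as mammalian cytotoxicity surrogate; viability measured as cellular ATP by luminescence; potency means the concentration at half of the fitted maximal effect; compound exposure lasted 48 h before reading; nearly all actives have a fitted effect of over 60% in size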
# Giardia FBPA inh-2: qHTS Assay for Inhibitors of Fructose-1,6-bisphosphate Aldolase from Giardia Lamblia: Primary screen confirmation; Potency, µM (top dose mostly 57.5 µM), for the others: at the highest dose activity change, negative = inhibition, actives largely listed as inhibitors; shares compounds with Giardia FBPA inh-1; purified Giardia aldolase enzyme activity, qHTS; 5% of 1,500 active; further: potency means the concentration at half of the fitted maximal effect; nearly all actives have a fitted effect of over 45% in size
# Rabbit FBPA inh: qHTS Assay for Inhibitors of Fructose-1,6-bisphosphate Aldolase from Giardia Lamblia: Rabbit FBPA Selectivity. 4% of 1,500 active. shares compounds with Giardia FBPA inh-1. Rabbit muscle FBPA enzyme inhibition, selectivity counter-screen. Potency, µM (series often up to 57.5 µM), without a hit: top-dose activity, negative = inhibition, most hits filed as inhibitors; further: potency means the concentration at half of the fitted maximal effect; nearly all actives have a fitted effect of over 60% in size
# Target sequence (P00883 whole entry, looked up): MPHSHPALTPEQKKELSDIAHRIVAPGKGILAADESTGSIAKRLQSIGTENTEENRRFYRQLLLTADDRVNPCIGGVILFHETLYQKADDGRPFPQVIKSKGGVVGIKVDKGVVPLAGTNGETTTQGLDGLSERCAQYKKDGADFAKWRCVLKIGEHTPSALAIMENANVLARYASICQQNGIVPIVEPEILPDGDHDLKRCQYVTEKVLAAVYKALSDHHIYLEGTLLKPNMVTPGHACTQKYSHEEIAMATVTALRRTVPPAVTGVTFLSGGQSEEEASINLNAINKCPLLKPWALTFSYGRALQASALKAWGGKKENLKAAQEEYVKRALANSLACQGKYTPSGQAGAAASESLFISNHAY
# GAPDH coupling: qHTS Assay for Inhibitors of Fructose-1,6-bisphosphate Aldolase from Giardia Lamblia: Coupling assay counterscreen confirmation; shares compounds with Giardia FBPA inh-1; GAPDH coupling enzyme counterscreen, biochemical, qHTS; Potency, µM (series often up to 57.5 µM), for the others: at the top dose activity change, negative = inhibition, hits mostly inhibitors; 6% of 1,500 active; further: potency means the concentration at half of the fitted maximal effect; nearly all actives have a fitted effect of over 55% in size
# * = called active by the depositor; ? = inconclusive; / = no result given; [ ] = remark or other dose. Shown are actives, neighbours in structure and some others; about 7.7% of the full set was active somewhere. Unless noted, the call rests on the fitted dose curve; in most records, active means well fitted curve in the direction sought with a large enough effect; inconclusive means small, poorly fitted or top-dose-only effect, or another doubt; inactive means no such curve, though single readings can be large; an effect the other way counts as inactive or inconclusive. On the % scale 0 is the no-effect control and ±100 the full control effect.
SMILES,HCMV inh,RE007 growth inh,Giardia FBPA inh-1,Sm TGR inh,FMDV inh,TbPYK inhibitor,Giardia growth,Mammalian tox,Giardia FBPA inh-2,Rabbit FBPA inh,GAPDH coupling
C=CCn1c(COc2cccc3ccc(C)nc23)nnc1SCC(=O)O,16,13%,14µM*,14%,19%,0%,-19%,9%,-6%,4%,2%
CCOC(=O)CC(=O)CSc1nc2c(c(-c3cccs3)c1C#N)CCC2,-33,-5%,10%,0%,10%,0%,/,/,/,/,/
COc1cccc(C(=O)NCC2OCCc3ccccc32)c1 (stereo not given),43,/,/,1%,48%,2%,/,/,/,/,/
CCOC(=O)c1cnc(-n2nc(C)cc2C)[nH]c1=O,-1,-2%,4.5µM*,8%,-12%,1%,-7%[38.3 µM],-12%,-21%,-11%,-14%
COc1ccc(CNC(=O)c2cccc(N3CCCS3(=O)=O)c2)cc1,-18,/,/,12%,-22%,0%,/,/,/,/,/
COc1ccc2cc3cc(C(=O)NCCN4CCc5ccccc5C4)sc3nc2c1,10,-4%,16µM*,-9%,12%,4%,20%[10.4 µM],-7%,-9%,4%,4%
O=C(O)C1=C(CSc2nnnn2CS(=O)(=O)O)CS[C@@H]2[C@H](NC(=O)[C@H](O)c3ccccc3)C(=O)N12,/,/,/,/,/,-7%,/,/,/,/,/
O=C(NC(=S)Nc1cccnc1Cl)c1ccc(F)cc1,34,-13%,14µM*,?,67%,-1%,?,12%,5%,0%,12%
C/C(=C\CO)CCO,/,/,3%,/,/,/,/,/,/,/,/
N#Cc1cc2cc3c(cc2nc1N1CCCCC1)OCCO3,28,-2%,6.3µM*,-31%,7%,-17%,56µM*,-26%,-9%,-1%,-2%
COCCNC(=O)c1oc2ccc3c(c2c1C)C(O)CC(C)(C)O3 (stereo not given),40,29%,3%,?,13%,8%,/,/,/,/,/
Cc1ccc(CNC(=O)Cn2c3ncccc3c(=O)n2-c2ccccc2)cc1,-1,/,/,5%,11%,-3%,/,/,/,/,/
CCOC(=O)c1ccc(NC(=O)CSc2nc3ccccc3c(=O)n2CCC(=O)NC2CCCCC2)cc1,3,/,/,8%,-21%,-1%,/,/,/,/,/
O=C(CNCc1ccccn1)Nc1cc(C(F)(F)F)ccc1N1CCOCC1,-5,?,16µM*,-2%,-23%,-9%,?,1%,6%,6%,9%
COc1cccc(NC(=S)NC(=O)c2cccnc2)c1,7,0%,3.5µM*,11µM*,34%,-7%,-58%[38.3 µM],-10%,0%,-4%,2%
CN(C)c1ncnc2ccc(-c3cccnc3)cc12,/,/,-11%,/,-16%,/,/,/,/,/,/
COC(=O)N/N=C/c1cc(C)n(-c2ccc(Br)cc2)c1C,-10,5%,-8%,-29%,14%,-4%,/,/,/,/,/
CCCS(=O)(=O)N1CCCC(C(=O)NCCOC)C1 (stereo not given),13,/,/,50%,-6%,-2%,/,/,/,/,/
COc1ccc(Br)cc1CNc1ccccc1,-30,15%,28µM*,0%,-6%,-3%,?,-2%,-5%,-6%,0%
O=C(NC(=S)Nc1ncccn1)c1ccc(F)cc1,41,10%,6.3µM*,41%,33%,0%,?,-8%,2%,6%,11%
Cc1cccc(C(=O)NC(=S)NNC(=O)c2ccccc2Cl)c1,-67*,-46%,?,-5%,-13%,-29%,-16%[38.3 µM],-27%,6%,-20%,-19%
COC/C=C/C1=CC2=CC(=O)C(C)(OC(=O)c3cnc4ccccc4n3)C(=O)C2=CN1CCN1CCOCC1 (stereo not given),-17,-8%,16µM*,14µM*,20%,-9%,-19%,-5%,?,?,?
Cc1cnc(C)c(-c2cc(F)cc3c2OC(CNC(=O)C2CCOC2)C3)n1 (stereo not given),/,/,/,/,-10%,/,/,/,/,/,/
Cc1ccc(C)c2[nH]c(=O)c(CN(Cc3cccs3)C(=S)NCc3ccco3)cc12,8,-1%,0%,-20%,2%,1%,/,/,/,/,/
Nc1nc(=S)c2ncn(C3CCCC3)c2[nH]1,-4,8%,7.1µM*,-14%,7%,-6%,-4%[38.3 µM],6%,-5%,-5%,-8%
SMILES,HCMV inh,RE007 growth inh,Giardia FBPA inh-1,Sm TGR inh,FMDV inh,TbPYK inhibitor,Giardia growth,Mammalian tox,Giardia FBPA inh-2,Rabbit FBPA inh,GAPDH coupling
Cc1cccc(C)c1OCCCn1ccnc1,-18,3%,22µM*,8%,2%,-2%,9%,33%,7%,3%,17%
CC1(C)CC(=O)C=C(c2ccccc2-c2ccc3c(c2)OCO3)C1=O,0,/,/,/,/,/,/,/,/,/,/
COc1ccc(-n2nnnc2SCC(=O)c2ccc(O)c(O)c2)cc1,-24,6%,?,-19%,-10%,-6%,-3%[38.3 µM],?,-25%,-11%,-32%
O=C(CN1CCCCCC1)Nc1ccccc1Cl,-30,-6%,6%,-2%,10%,-2%,/,/,/,/,/
O=S(=O)(c1ccc(Br)cc1)c1nc(-c2ccco2)oc1SCc1ccccc1F,-22,/,/,2%,1%,2%,/,/,/,/,/
OCCN1CN(c2ccccc2)C(=S)N(c2ccccc2)C1,38,/,/,/,/,/,/,/,/,/,/
